GPT2 inh: Primary qHTS assay for inhibitors of Glutamate pyruvate transaminase 2 (GPT2); Alanine aminotransferase 2 (Homo sapiens), Q8TD30; Recombinant GPT2, coupled pyruvate oxidase/HRP Amplex Red fluorescence; Potency, µM (series often up to 57.7 µM), for inactives: at the highest dose activity change, negative = inhibition, hits mostly inhibitors; hit rate 0.25% among 100,000; AID 1671188, 2021; further: nearly all actives have a fitted effect of over 60% in size
Target sequence (Q8TD30 whole entry, looked up): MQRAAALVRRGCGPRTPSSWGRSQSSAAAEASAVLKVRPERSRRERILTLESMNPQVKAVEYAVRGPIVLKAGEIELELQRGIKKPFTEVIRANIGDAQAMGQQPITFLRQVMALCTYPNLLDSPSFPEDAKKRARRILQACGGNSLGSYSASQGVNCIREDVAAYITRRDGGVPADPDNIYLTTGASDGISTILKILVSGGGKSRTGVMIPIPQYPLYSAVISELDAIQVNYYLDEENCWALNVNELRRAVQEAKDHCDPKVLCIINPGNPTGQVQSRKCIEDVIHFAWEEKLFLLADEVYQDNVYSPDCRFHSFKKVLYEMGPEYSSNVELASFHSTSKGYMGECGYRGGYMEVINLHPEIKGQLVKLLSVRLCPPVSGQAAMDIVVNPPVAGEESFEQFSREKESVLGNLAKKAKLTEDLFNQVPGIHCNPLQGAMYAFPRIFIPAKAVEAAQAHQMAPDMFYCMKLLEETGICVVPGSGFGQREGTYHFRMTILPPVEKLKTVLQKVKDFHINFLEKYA
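GPT2 10ng/uL, a-KG 250uM, L-Ala 2mM, HEPES pH7.5 + 0.0001% Tween; 30 min RT. Then Amplex mix (PO/HRP/ThPP), 30 min RT dark, fluorescence. AOA 50uM used as positive control.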
FLuc inh: Firefly luciferase inhibition profiling of diverse chemical library using quantitative high-throughput screening | purified P. pyralis luciferase, luminescence, biochemical | Potency, µM (highest dose often 115 µM), most hits filed as inhibitors | hit rate 2.5% among 76,000 | Luciferin 4-monooxygenase (Photinus pyralis), P08659 | AID 1347043, 2019; further: nearly all actives have a fitted effect of over 65% in size
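Luminescence read by CCD imager after adding enzyme (10nM final) to wells holding compound, titrated in qHTS. Substrates 10uM each D-luciferin and ATP; buffer 50mM Tris acetate pH 7.5, 10mM Mg acetate, Tween-20, BSA.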
3T3 cytotox: Cytotoxic Profiling in NIH 3T3 Cell Line of Diverse Libraries Using Quantitative High-Throughput Screening. NIH 3T3 viability, CellTiter-Glo ATP luminescence, 48-72 h. Potency, µM (highest dose often 96.7 µM), for inactives: at the highest dose activity change, negative = cytotoxicity, hits mostly inhibitors. hit rate 4.3% among 94,000; further: nearly all actives have a fitted effect of over 55% in size
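ATP-dependent luminescence (CellTiter-Glo) served as the viability signal for NIH 3T3 cells treated with compound for 48 or 72 hr at 37 °C.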
NPR1 antag: Natriuretic polypeptide receptor (hNpr1) antagonism - Primary qHTS | HEK293 hNpr1 GloSensor cGMP, ANP-stimulated luminescence | Atrial natriuretic peptide receptor 1 (Homo sapiens), P16066 | Potency, µM (top dose mostly 46.3 µM), inactives show at the highest dose activity change, negative = inhibition, most hits filed as inhibitors | hit rate 1.6% among 76,000; calls by dose curve; further: nearly all actives have a fitted effect of over 60% in size
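HEK293 cells stably expressing human Npr1 and cGMP GloSensor pGS-40F, loaded 2 h with 2% GloSensor reagent, given compound 30 min at room temperature. Luminescence read before and 20 min after 0.1 nM hNppA.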
HEK293 tox: Cytotoxic Profiling in HEK 293 Cell Line of Diverse Libraries Using Quantitative High-Throughput Screening. HEK 293 viability, ATP luminescence (CellTiter-Glo), 48-72 h. Potency, µM (top dose mostly 115 µM), inactives show top-dose activity change, negative = cytotoxicity, actives largely listed as inhibitors. hit rate 6.6% among 94,000; further: nearly all actives have a fitted effect of over 60% in size
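Read-out: CellTiter-Glo ATP luminescence. Cells: HEK 293, 250 cells/well. Exposure: 48 or 72 hr, 37 degree Celsius.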
* = called active by the depositor; i = inactive; ? = inconclusive; nt = no result shown; ! = not confirmed by another sample; [ ] = remark or other dose. This is a sample that favours compounds with a hit; in the whole collection about 10% have one here. Unless noted, the call rests on the fitted dose curve; in most records, active means well fitted curve in the direction sought with a large enough effect; inconclusive means small, poorly fitted or top-dose-only effect, or another doubt; inactive means no such curve, though single readings can be large; an effect the other way counts as inactive or inconclusive. On the % scale 0 is the no-effect control and ±100 the full control effect; potency means the concentration at half of the fitted maximal effect.

SMILES	GPT2 inh	FLuc inh	3T3 cytotox	NPR1 antag	HEK293 tox
Cc1noc(C2CC3(CCN(C(=O)c4cccs4)CC3)CN2C)n1 (centres undefined)	-5%	i	-1%	0%	-12%
CC(=O)NC1(C)CCN(Cc2ccc(-c3ccc(N4CCOCC4)cc3)cc2)C1 (centres undefined)	1%[88.5 µM]	?	?	-14%[70.6 µM]	?
O=C(NCCN1CCOCC1)c1ccc2nc(-c3ccnc(Cl)c3)oc2c1	-1%[88.5 µM]	nt	-8%[138 µM]	nt	-15%[172 µM]
COC(=O)N(C)C1CCCc2ccccc21 (centres undefined)	?	i	-34%[174 µM]	2%[70.6 µM]	?
Cc1noc2c(N3CCOCC3)cc(-c3cccc(C(F)(F)F)c3)nc12	-3%[88.5 µM]	i	?	5%[70.6 µM]	?
O=C(NCc1ccc(Cl)cc1)c1ccc2nnc(C3CCCC3)n2c1	-40%	nt	32µM*	nt	?
CC(C)CNC(=O)c1ccc2nnc(-c3cc[nH]c3)n2c1	i	nt	-21%[138 µM]	nt	5%[172 µM]
CC1(c2cccnc2)N(Cc2ccccc2)C(=O)OC12CCN(C(=O)COc1ccccc1)CC2 (centres undefined)	1%	i	32µM*	1%	-9%
CN(c1ccccc1)c1cc(=O)c2ccnc(-c3ccncc3)c2o1	-10%[88.5 µM]	i	25µM*	2%[70.6 µM]	-18%[172 µM]
O=C(NCc1ccccc1Cl)c1ccc2nnc(C3CCCC3)n2c1	i	nt	35µM*	nt	?
COc1ccccc1Nc1cnc2ccc(-c3ccc(F)cc3)nn12	4%[88.5 µM]	i	?	-10%[70.6 µM]	71µM*
COC[C@H]1NC(=O)CC[C@H]1C(=O)N1CCN(c2ccccc2)CC1	i	nt	-15%	nt	0%
CCOc1cc(C(=O)NC2CCN(c3cc(-c4ccc(F)cc4)[nH]n3)CC2)cc(OCC)c1OCC	-16%	i	?	1%	?
Cc1cc(C)cc(-c2ccc(CN3CCCC(N[S+](=O)([O-])c4cccc(C(F)(F)F)c4)C3)cc2)c1 (centres undefined)	-11%	nt	32µM*	nt	?
CN(C)C(=O)N1CCN(c2nccc(Nc3ccccc3F)n2)CC1	2%	nt	-30%	nt	-17%
O=C(NC1CCN(c2ccc3nnc(-c4ccccc4)n3n2)C1)c1ccccc1Cl (centres undefined)	nt	nt	32µM*	nt	35µM*
COc1ccc(NC(=O)c2ccc3c(c2)N(C(=O)c2ccc(OC)cc2)CC3)cc1	-10%	?	?	?	?
COc1ccc(-c2cc(C[C@H]3CNCC[C@H]3CC(=O)NCc3cccnc3)no2)cc1	0%[88.5 µM]	i	-23%[174 µM]	-9%[70.6 µM]	-15%[172 µM]
O=C(COc1ccc(F)cc1)N1CCOc2ccc(CN3CCc4ccccc4C3)cc2C1	i	i	?	?	?
O=C(c1ccc(Oc2ccccc2)cc1)N1CCNc2cnc(Nc3cccc(C(F)(F)F)c3)nc2C1	0%	i	25µM*	?	22µM*
Cc1ccc2c(C)c(C(=O)N(C)CCOc3ccccc3)oc2c1C	?	40µM*	-17%	1%	?
CC1CCN(C(=O)[C@@H](C)C2CC[C@@]3(C)CC[C@H](NC(=O)Cc4ccccc4)[C@@H](C)[C@@H]3[C@H]2O)CC1 (some centres undefined)	0%	i	-20%	-2%	-23%
O=c1cc(-c2cccnc2)nc(-c2ccc(CN3CCCC(F)(F)C3)cc2)[nH]1	i	i	-3%	-1%	4%
Cc1ccc(CNC(=O)c2ccc3c(c2)CN(Cc2cc(F)c(F)c(F)c2)CCO3)cc1	-6%	i	?	-1%	35µM*
CC(NC(=O)c1cccc2c1CCN2C(=O)Nc1ccc(F)cc1)c1ccccn1 (centres undefined)	i	0.79µM*	?	11µM*	?
SMILES	GPT2 inh	FLuc inh	3T3 cytotox	NPR1 antag	HEK293 tox
O=C(NCc1ccc(Cl)cc1)c1ccc2nnc(C3CC3)n2c1	i	nt	?	nt	?
COc1ccc(C(=O)N2CCn3c(nnc3C3CC3)C2)cc1	-5%[88.5 µM]	i	-3%[138 µM]	0%[70.6 µM]	i
Cc1ccc(-c2noc([C@@H]3C[C@@H](O)CN3Cc3ccc(C(=O)O)cc3)n2)cc1F	3%[88.5 µM]	50µM*	1%[138 µM]	-3%[70.6 µM]	-11%[172 µM]
O=C(NC1CC1)C1CCCN(Cc2cccc(-c3ccc(F)cc3F)c2)C1 (centres undefined)	-13%	nt	?	nt	40µM*
Cc1ccccc1-c1nccn2c(C3CN(C(=O)c4cc5ccccc5[nH]4)C3)ncc12	-13%[88.5 µM]	?	79µM*	-28%[70.6 µM]	89µM*
O=C(NC1CCCC1)[C@@H]1CCCN1c1nccc(Nc2ccccc2Cl)n1	2%	nt	?	nt	?
O=C(c1ccsc1)N1CCCn2cc(-c3ccccc3F)nc21	2%	35µM*	i	-4%	-13%
COc1ccc(-c2cc(C[C@H]3CNCC[C@H]3CC(=O)N3CCN(c4ccccc4OC)CC3)no2)cc1	-27%	i	14µM*	-20%	?
Cc1cc(CNC(=O)c2cc(-c3ccc(N4CCOCC4)cc3)cc3c2OCCN3C)no1	3%	?	?	7%	?
CC(C)(N)c1cn(CC2CCN(C(=O)NC3CCCCCC3)CC2)nn1	5%	i	-15%	0%	-12%
CCc1ccc(NC(=O)COc2ccc(-c3nnc4n3CCCC4)cc2)cc1	i	i	-20%	1%	-4%
CSc1ccc(-c2cccc(CN3CCC(NC(=O)c4ccccc4)CC3)c2)cc1	nt	nt	-2%	nt	-10%
CC(C)(N)C(=O)N1CCCC(N2CCN(c3cccc(Cl)c3)CC2)C1 (centres undefined)	i	i	?	3%	?
Cn1ncc2c(C(=O)NC3CCCCCC3)cc(C(C)(C)C)nc21	i	nt	?	nt	35µM*
Cc1ccc(CC(=O)N2CCCN(S(C)(=O)=O)c3ccccc32)cc1	-3%	i	18µM*	0%	-22%
COc1ccc(Nc2cc3c(cn2)CN(CCc2ccccc2)CCN3)cc1	5%[88.5 µM]	?	25µM*	-5%[70.6 µM]	32µM*
O=C(NCc1ccc(C(F)(F)F)cc1)C1CCCN1C(=O)c1cccc(-c2ccccn2)c1 (centres undefined)	?	nt	-25%	nt	?
CNC(=O)[C@@H]1[C@@H](O)C(=O)N(C)C12CCN(C(=O)Cc1cccs1)CC2	nt	nt	?	nt	-3%
O=C(NCCC1CCCCC1)C1CCCN1C(=O)c1cccc(-c2ccccn2)c1 (centres undefined)	i	nt	?	nt	?
CCCCn1c(=O)c(C(=O)N2CCN([S+](=O)([O-])c3cccs3)CC2)nc2cccnc21	0%	nt	-3%	nt	i
